Some test systems named below: NCI-H23 lung; NCI-H226 lung; NCI-H322M lung; HOP-62 NSCLC; HOP-92 NSCLC; NCI-H522 lung; A549/ATCC NSCLC; 786-0 renal; COLO 205 colon; DU-145 prostate; K-562 leukemia; MALME-3M melanoma; MDA-MB-231 breast; RXF 393 renal; SF-268 CNS; SF-295 CNS; SF-539 CNS; UACC-257 melanoma; M14 melanoma; NCI-H460 lung.
Holding throughout (test): NCI-60 one-dose screen, 48 h (100 = growth as untreated, 0 = no growth, -100 = all killed)
What all share (settings): 10 µM unless noted

Compounds without any hit were thinned out: in the full panel of roughly 83,000, 20% have a hit.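 Plates (96-well) were seeded with cells, treated with compound at one concentration, and incubated for 48 hours before percent growth was determined.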 Unmarked numbers belong to inactive results. Activity calls are given as the source filed them. How the source made its calls: active means growth percent below 10; inactive means the rest.

On to `C(=N\Nc1ccc2ccccc2n1)/c1ccccn1`, for which the growth was 32.4% with NCI-H23 lung; 10.9% in the test with NCI-H226 lung; -5.75% (active) with NCI-H322M lung; 6.17% (active) in the test with HOP-62 NSCLC; 42.2% in the test on HOP-92 NSCLC; 20.2% with NCI-H522 lung. The growth was 8.26% (active) with A549/ATCC NSCLC; 22.1% in the test with 786-0 renal; 20% in the test on COLO 205 colon; 22.7% in the test on DU-145 prostate; 15.4% with K-562 leukemia; -23.6% (active) in the test with MALME-3M melanoma. The growth with MDA-MB-231 breast was 30.5%; in the test on RXF 393 renal it was 16.7%; in the test with SF-268 CNS, 16.7%; in the test with SF-295 CNS it was 14.7%; in the test on SF-539 CNS, -14.2% (active); with UACC-257 melanoma, -3.38% (active). The growth in the test on M14 melanoma is -8.17% (active).

`NC(=S)N/N=C\c1nccc2c(N)cccc12`: the growth in the test with NCI-H23 lung was 15.6%; with NCI-H226 lung it was -5.48% (active); with NCI-H322M lung it was 4.54% (active); with HOP-62 NSCLC it was -7.04% (active); with HOP-92 NSCLC, 19.8%; in the test on NCI-H522 lung, 6.31% (active). For the same molecule, the growth in the test with A549/ATCC NSCLC was 12.4%; in the test on 786-0 renal, 14.2%; with COLO 205 colon it was 16.2%; in the test with DU-145 prostate, 11%; in the test with K-562 leukemia, 14.2%; in the test on MALME-3M melanoma it was 3.21% (active). Also, the growth in the test on MDA-MB-231 breast is 49%; in the test with RXF 393 renal, 35.8%; in the test with SF-268 CNS it was 8.21% (active); with SF-295 CNS, -15.5% (active); in the test with UACC-257 melanoma, 7.45% (active); in the test on M14 melanoma it was -34.8% (active).

As to `COc1cc(/C=C/c2ccnc3ccccc23)cc(OC)c1OC`, the growth with NCI-H23 lung was 26.5%; in the test with NCI-H226 lung, 38.3%; in the test with NCI-H322M lung, 65.7%; in the test on HOP-62 NSCLC it was 28.1%; in the test on NCI-H460 lung, 22.4%; with NCI-H522 lung, 26.8%. For the same molecule, the growth in the test with A549/ATCC NSCLC was 37%; in the test on 786-0 renal, 39.6%; with COLO 205 colon it was 22.5%; in the test with DU-145 prostate it was 64.4%; in the test on K-562 leukemia, 8.29% (active); in the test with MALME-3M melanoma it was 40.3%. For the same molecule, the growth was 47.1% with MDA-MB-231 breast; 22.1% in the test on RXF 393 renal; 48.2% with SF-268 CNS; 32.4% in the test on SF-295 CNS; 46.1% in the test on SF-539 CNS; 58.7% in the test with UACC-257 melanoma. Moreover, the growth in the test with M14 melanoma is 13.3%.

Take `COC(=O)c1nc(=S)[nH]c(C(=O)OC)c1C(=O)c1ccc(Cl)c(Cl)c1`: the growth with NCI-H23 lung was 103%; with NCI-H226 lung, 102%; with NCI-H322M lung, 107%; with HOP-62 NSCLC, 115%; with NCI-H460 lung, 111%; in the test on NCI-H522 lung it was 101%. Also, the growth in the test with A549/ATCC NSCLC was 105%; in the test with 786-0 renal, 107%; with COLO 205 colon, 120%; with DU-145 prostate, 120%; in the test on K-562 leukemia, 113%; in the test on MALME-3M melanoma it was 102%. In addition, the growth with MDA-MB-231 breast is 102%; in the test with RXF 393 renal it was 112%; with SF-268 CNS, 111%; in the test on SF-295 CNS it was 99.8%; in the test on SF-539 CNS it was 102%; in the test on UACC-257 melanoma, 111%. In addition, the growth in the test with M14 melanoma was 107%.

With `CCNc1nnnn1CC`, the growth with NCI-H23 lung is 107%; with NCI-H226 lung, 102%; in the test with NCI-H322M lung, 105%; in the test on HOP-62 NSCLC, 110%; with NCI-H460 lung it was 106%; with NCI-H522 lung, 106%. Moreover, the growth in the test on A549/ATCC NSCLC was 113%; with COLO 205 colon it was 109%; in the test on DU-145 prostate, 109%; in the test on K-562 leukemia, 109%; in the test with MALME-3M melanoma it was 116%; in the test on MDA-MB-231 breast, 103%. Besides, the growth with RXF 393 renal was 106%; with SF-268 CNS, 106%; in the test with SF-295 CNS, 103%; in the test on SF-539 CNS, 103%; in the test with UACC-257 melanoma, 116%; in the test on M14 melanoma, 104%.

In the case of `CCOC(=O)C1(C)CCCC1N` (centres undefined), the growth in the test with NCI-H23 lung is 102%; with NCI-H226 lung, 99.1%; in the test with NCI-H322M lung, 101%; in the test with NCI-H460 lung it was 109%; in the test on HOP-92 NSCLC it was -14.2% (active); in the test on NCI-H522 lung, 102%. For the same molecule, the growth in the test on A549/ATCC NSCLC was 110%; with 786-0 renal, 103%; with COLO 205 colon it was 131%; in the test with DU-145 prostate, 108%; with K-562 leukemia, 101%; with MALME-3M melanoma, 101%. Moreover, the growth in the test on MDA-MB-231 breast is 97%; in the test on RXF 393 renal it was 104%; in the test on SF-268 CNS, 92.4%; in the test on SF-295 CNS it was 105%; in the test on SF-539 CNS it was 103%; with UACC-257 melanoma, 113%. For the same molecule, the growth with M14 melanoma was 106%.

Consider `O=C(c1ccccc1)N(CCCl)C(=O)N(CCCl)C(=O)c1ccccc1`, for which the growth is 93.7% in the test on NCI-H23 lung; 93.7% in the test with NCI-H226 lung; 90.2% with NCI-H322M lung; 108% in the test on NCI-H460 lung; 62.3% in the test on HOP-92 NSCLC; 85.7% in the test with NCI-H522 lung. The growth is 95.7% in the test with A549/ATCC NSCLC; 103% in the test with 786-0 renal; 99.9% with COLO 205 colon; 109% with DU-145 prostate; 95.5% in the test with K-562 leukemia; 95.2% with MALME-3M melanoma. Moreover, the growth is 82.1% with MDA-MB-231 breast; 104% in the test on RXF 393 renal; 102% in the test on SF-268 CNS; 81.6% with SF-295 CNS; 94.7% in the test on SF-539 CNS; 101% with UACC-257 melanoma. Moreover, the growth in the test with M14 melanoma is 101%.

In the case of `COc1ccc2c(c1)c(CC(=O)O)c(C)n2C(=O)c1ccc(Cl)cc1`, the growth with NCI-H23 lung is 92.5%; in the test with NCI-H226 lung it was 94.8%; with NCI-H322M lung, 89.7%; in the test on HOP-62 NSCLC it was 100%; in the test on HOP-92 NSCLC, 82.8%; in the test with NCI-H522 lung it was 97.5%. In addition, the growth in the test on 786-0 renal was 77.4%; in the test on COLO 205 colon it was 128%; in the test with DU-145 prostate, 107%; in the test with K-562 leukemia, 73.5%; with MALME-3M melanoma, 85.1%; in the test on MDA-MB-231 breast, 102%. The growth in the test with RXF 393 renal is 109%; in the test with SF-268 CNS it was 109%; in the test with SF-295 CNS, 68.6%; with SF-539 CNS it was 114%; with UACC-257 melanoma it was 109%; in the test on M14 melanoma, 95.7%.

Values taken from PubChem BioAssay (NCI).
